Measurements published in PubChem BioAssay AID1159580 (chemical genetic matrix, 2015).
In all, about 5,500 compounds went through this assay and about 2,000 (36%) were called active. Inconclusive results (about 18%) are left out. No stated cut-off is given here; in the data, active means normalized growth mostly below about 0.91 (no sharp cut-off); inconclusive means no clear call, values can overlap the other calls; inactive means mostly above about 0.92. The list shows a part of the results.

Experiment: chemical genetic growth profiling, strain panel (AID 1159580);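 further: tested at 20 µM; growth read once vehicle control cultures reached saturation at 30 °C; 1 = growth at the plate median or of vehicle wells; lower values mean less growth of the strain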
Conditions: S. cerevisiae deletion strains, growth OD

Measured: normalized growth

COc1cccc(OC)c1OCCNCC1CSc2ccccc2O1 (configuration not stated)
inactive: locus YAL040C, strain CLN3, hits give low values 1.01 | locus YDR363W, strain ESC2, hits give low values 0.936 | locus YER002W, strain NOP16, hits give low values 1.01 | locus YJR075W, strain HOC1, hits give low values 0.985 | locus YMR263W, strain SAP30, hits give low values 0.995 | locus YMR307W, strain GAS1, hits give low values 1.01 | locus YNL175C, strain NOP13, hits give low values 0.986 | locus YNL197C, strain WHI3, hits give low values 1.02 | locus YNL224C, strain SQS1, hits give low values 1 | locus YOR083W, strain WHI5 (second series), hits give low values 0.966 | locus YPL241C, strain CIN2, hits give low values 1

ONC(=Nc1ccccc1Cl)c1ccccc1Cl
active: locus YFR019W, strain FAB1, hits give low values 0.714 | locus YHR030C, strain SLT2, hits give low values 0.731 | locus YLR113W, strain HOG1, hits give low values 0.839
inactive: locus YAR019C, strain CDC15, hits give low values 0.999 | locus YBL105C, strain PKC1, hits give low values 0.987 | locus YBR135W, strain CKS1, hits give low values 0.992 | locus YBR136W, strain MEC1, hits give low values 0.986 | locus YBR160W, strain CDC28, hits give low values 0.993 | locus YDL017W, strain CDC7, hits give low values 0.988 | locus YDL028C, strain MPS1, hits give low values 0.985 | locus YDL101C, strain DUN1, hits give low values 0.993 | locus YDL108W, strain KIN28, hits give low values 0.979 | locus YDL132W, strain cdc53, hits give low values 0.997 | locus YDL214C, strain PRR2, hits give low values 0.824 | locus YDR052C, strain DBF4, hits give low values 0.983 | locus YDR054C, strain cdc34, hits give low values 0.992 | locus YDR226W, strain ADK1, hits give low values 0.987 | locus YDR477W, strain SNF1, hits give low values 0.859 | locus YER123W, strain YCK3, hits give low values 0.688 | locus YER133W, strain GLC7, hits give low values 0.833 | locus YFL009W, strain cdc4, hits give low values 0.999 | locus YFL029C, strain CAK1, hits give low values 0.996 | locus YFR003C, strain YPI1, hits give low values 0.989 | locus YFR028C, strain CDC14, hits give low values 0.997 | locus YGR040W, strain KSS1, hits give low values 0.81 | locus YGR052W, strain FMP48, hits give low values 0.786 | locus YGR092W, strain DBF2, hits give low values 0.839 | locus YHR079C, strain IRE1, hits give low values 0.889 | locus YHR082C, strain KSP1, hits give low values 0.829 | locus YHR205W, strain SCH9, hits give low values 0.875 | locus YIL147C, strain SLN1, hits give low values 0.983 | locus YJL095W, strain BCK1, hits give low values 0.697 | locus YJL128C, strain PBS2, hits give low values 0.95 | locus YJL157C, strain FAR1, hits give low values 0.785 | locus YJR016C, strain ILV3, hits give low values 0.986 | locus YJR066W, strain TOR1 (second series), hits give low values 0.729 | locus YJR066W, strain TOR1, hits give low values 0.769 | locus YKL048C, strain ELM1, hits give low values 0.922 | locus YKL067W, strain YNK1, hits give low values 0.817 | locus YKL101W, strain HSL1, hits give low values 0.854 | locus YKL193C, strain SDS22, hits give low values 1 | locus YKL203C, strain TOR2, hits give low values 0.891 | locus YLR133W, strain CKI1, hits give low values 0.841 | locus YLR403W, strain SFP1, hits give low values 0.832 | locus YML070W, strain DAK1, hits give low values 0.786 | locus YMR001C, strain CDC5, hits give low values 0.996 | locus YMR205C, strain PFK2 (second series), hits give low values 0.83 | locus YMR277W, strain FCP1, hits give low values 1 | locus YNL006W, strain LST8, hits give low values 0.997 | locus YNL020C, strain ARK1, hits give low values 0.809 | locus YNL161W, strain CBK1, hits give low values 0.994 | locus YNL183C, strain NPR1, hits give low values 0.86 | locus YNL207W, strain RIO2, hits give low values 0.99 | locus YNL222W, strain SSU72, hits give low values 0.993 | locus YNL307C, strain MCK1 (second series), hits give low values 0.811 | locus YOL078W, strain AVO1, hits give low values 0.993 | locus YOL136C, strain PFK27, hits give low values 0.806 | locus YOR061W, strain CKA2, hits give low values 0.69 | locus YOR119C, strain RIO1, hits give low values 0.886 | locus YOR231W, strain MKK1, hits give low values 0.836 | locus YOR329C, strain SCD5, hits give low values 0.998 | locus YPL031C, strain PHO85, hits give low values 0.824 | locus YPL153C, strain RAD53, hits give low values 0.777 | locus YPL204W, strain HRR25, hits give low values 0.859 | locus YPL209C, strain IPL1, hits give low values 0.992 | locus YPL256C, strain CLN2, hits give low values 0.904 | locus YPR025C, strain CCL1, hits give low values 0.993 | locus YPR106W, strain ISR1, hits give low values 0.99 | locus YPR111W, strain DBF20, hits give low values 0.994 | strain NNK1, hits give low values 0.992 | strain TSCII, hits give low values 0.991
